From PubChem BioAssay AID1159580 (chemical genetic matrix, 2015)
The whole screen tested about 5,500 compounds, of which about 2,000 (36%) were called active. About 18% were inconclusive and are not listed. No stated cut-off is given here; in the data, active means normalized growth mostly below about 0.91 (no sharp cut-off); inconclusive means no clear call, values can overlap the other calls; inactive means mostly above about 0.92. This is one part of the list.

Assay: chemical genetic growth profiling, strain panel (AID 1159580);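 further: tested at 20 µM; growth read once vehicle control cultures reached saturation at 30 °C; 1 = growth at the plate median or of vehicle wells; lower values mean less growth of the strain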
Conditions: S. cerevisiae deletion strains, growth OD

Measured: normalized growth

COc1cc(C(=O)O[C@H]2CC[C@@]3(C)[C@@H]4CC[C@H]5[C@]6(O)C[C@H](O)[C@@]7(O)[C@@H](CN8C[C@@H](C)CC[C@H]8[C@@]7(C)O)[C@]6(O)C[C@@]53O[C@]24O)cc(OC)c1OC
inactive: locus YAL021C, strain ccr4, hits give low values 1 | locus YAL026C, strain drs2, hits give low values 1.02 | locus YAL030W, strain snc1, hits give low values 0.996 | locus YBL061C, strain skt5, hits give low values 0.994 | locus YBR009C, strain hhf1, hits give low values 1.01 | locus YBR021W, strain FUR4, hits give low values 1.01 | locus YBR023C, strain chs3, hits give low values 0.996 | locus YBR171W, strain sec66, hits give low values 1.02 | locus YBR229C, strain ROT2, hits give low values 0.955 | locus YBR231C, strain swc5, hits give low values 0.994 | locus YBR279W, strain paf1, hits give low values 1.01 | locus YCL011C, strain gbp2, hits give low values 0.997 | locus YCL016C, strain dcc1, hits give low values 1 | locus YCL029C, strain bik1, hits give low values 0.98 | locus YCL061C, strain MRC1, hits give low values 1 | locus YCL069W, strain vba3, hits give low values 1 | locus YCR088W, strain abp1, hits give low values 1.01 | locus YDL005C, strain med2, hits give low values 0.973 | locus YDL035C, strain GPR1, hits give low values 1 | locus YDL040C, strain nat1, hits give low values 1 | locus YDL074C, strain BRE1, hits give low values 1.03 | locus YDL101C, strain DUN1, hits give low values 0.989 | locus YDL134C, strain PPH21, hits give low values 0.979 | locus YDL185W, strain tfp1, hits give low values 0.978 | locus YDL192W, strain arf1, hits give low values 1.01 | locus YDR001C, strain nth1, hits give low values 1.01 | locus YDR069C, strain doa4, hits give low values 0.998 | locus YDR101C, strain arx1, hits give low values 1.03 | locus YDR137W, strain rgp1, hits give low values 0.965 | locus YDR159W, strain sac3, hits give low values 0.972 | locus YDR162C, strain NBP2, hits give low values 0.985 | locus YDR195W, strain ref2 0.967 | locus YDR297W, strain sur2, hits give low values 1.01 | locus YDR318W, strain mcm21, hits give low values 0.972 | locus YDR334W, strain swr1, hits give low values 1.01 | locus YDR335W, strain msn5, hits give low values 1.01 | locus YDR388W, hits give low values 0.993 | locus YDR392W, strain spt3, hits give low values 0.996 | locus YDR502C, strain sam2, hits give low values 1 | locus YEL003W, strain gim4, hits give low values 1 | locus YEL037C, strain rad23, hits give low values 1.03 | locus YEL061C, strain CIN8 (second series), hits give low values 1.02 | locus YEL061C, strain CIN8, hits give low values 0.993 | locus YER015W, strain faa2, hits give low values 0.998 | locus YER016W, strain bim1, hits give low values 0.995 | locus YER110C, hits give low values 0.975 | locus YER111C, strain swi4, hits give low values 1 | locus YER155C, strain BEM2 (second series), hits give low values 1 | locus YER155C, strain BEM2, hits give low values 0.99 | locus YER167W, strain BCK2, hits give low values 0.993 | locus YFR010W, strain ubp6, hits give low values 1.02 | locus YGL078C, strain dbp3, hits give low values 0.999 | locus YGL086W, strain mad1, hits give low values 1.05 | locus YGL167C, strain pmr1, hits give low values 0.999 | locus YGL173C, strain kem1, hits give low values 1 | locus YGL227W, strain vid30, hits give low values 1.01 | locus YGL240W, strain doc1, hits give low values 0.978 | locus YGL248W, strain PDE1, hits give low values 0.998 | locus YGL253W, strain hxk2, hits give low values 1 | locus YGR078C, strain PAC10, hits give low values 0.99 | locus YGR135W, strain pre9, hits give low values 0.99 | locus YGR229C, strain SMI1, hits give low values 1.02 | locus YGR252W, strain gcn5, hits give low values 0.957 | locus YHR013C, strain ard1, hits give low values 0.962 | locus YHR027C, strain rpn1, hits give low values 1.01 | locus YHR030C, strain SLT2, hits give low values 1 | locus YHR079C, strain IRE1 (second series), hits give low values 0.992 | locus YHR094C, strain hxt1, hits give low values 0.971 | locus YHR129C, strain ARP1, hits give low values 0.985 | locus YHR142W, strain chs7, hits give low values 1.02 | locus YHR200W, strain rpn10, hits give low values 0.987 | locus YIL066C, strain RNR3, hits give low values 0.983 | locus YIL073C, strain SPO22, hits give low values 1.02 | locus YIL125W, strain kgd1, hits give low values 1 | locus YIR030C, strain dcg1, hits give low values 0.993 | locus YJL092W, strain hpr5, hits give low values 1.02 | locus YJL095W, strain BCK1 (second series), hits give low values 0.993 | locus YJL095W, strain BCK1, hits give low values 0.998 | locus YJL115W, strain asf1, hits give low values 1 | locus YJL129C, strain trk1, hits give low values 1.01 | locus YJL134W, strain LCB3, hits give low values 0.985 | locus YJL154C, strain vps35, hits give low values 1.01 | locus YJL164C, strain tpk1, hits give low values 0.999 | locus YJL166W, strain qcr8, hits give low values 1.01 | locus YJL168C, strain set2, hits give low values 0.996 | locus YJL187C, strain SWE1 (second series), hits give low values 1.01 | locus YJL187C, strain SWE1, hits give low values 1.01 | locus YJR043C, strain POL32, hits give low values 0.993 | locus YKL009W, strain mrt4, hits give low values 0.981 | locus YKL068W, hits give low values 0.988 | locus YKL085W, strain MDH1 (second series), hits give low values 1 | locus YKL085W, strain MDH1, hits give low values 1 | locus YKL160W, strain elf1, hits give low values 1 | locus YKR001C, strain vps1, hits give low values 1.06 | locus YKR026C, strain gcn3, hits give low values 1.01 | locus YKR091W, strain srl3, hits give low values 1 | locus YLL001W, strain dnm1, hits give low values 1.01 | locus YLL026W, hits give low values 0.989 | locus YLL041C, strain sdh2, hits give low values 1.01 | locus YLR027C, strain aat2, hits give low values 0.977 | locus YLR039C, strain RIC1, hits give low values 0.972 | locus YLR058C, strain SHM2, hits give low values 0.978 | locus YLR102C, strain apc9, hits give low values 0.985 | locus YLR221C, strain rsa3, hits give low values 1 | locus YLR258W, strain gsy2, hits give low values 0.98 | locus YLR262C, strain YPT6 (second series), hits give low values 0.954 | locus YLR262C, strain YPT6, hits give low values 0.975 | locus YLR268W, strain sec22, hits give low values 1.04 | locus YLR320W, strain mms22, hits give low values 0.986 | locus YLR330W, strain CHS5, hits give low values 1 | locus YLR342W, strain FKS1 (second series), hits give low values 1.03 | locus YLR342W, strain FKS1, hits give low values 0.986 | locus YLR357W, strain rsc2, hits give low values 0.974 | locus YLR370C, strain arc18, hits give low values 0.985 | locus YLR371W, strain rom2, hits give low values 0.991 | locus YLR384C, strain iki3, hits give low values 0.974 | locus YLR418C, strain cdc73, hits give low values 0.977 | locus YML016C, strain PPZ1, hits give low values 0.998 | locus YML032C, strain rad52, hits give low values 0.96 | locus YML120C, strain ndi1, hits give low values 1 | locus YML124C, strain tub3, hits give low values 0.985 | locus YMR058W, strain fet3, hits give low values 1 | locus YMR078C, strain ctf18, hits give low values 0.99 | locus YMR125W, strain sto1, hits give low values 1.02 | locus YMR129W, hits give low values 1 | locus YMR205C, strain PFK2, hits give low values 1 | locus YMR223W, strain ubp8, hits give low values 0.964 | locus YMR231W, strain pep5, hits give low values 0.999 | locus YMR307W, strain GAS1, hits give low values 1.07 | locus YNL067W, strain RPL9B, hits give low values 0.997 | locus YNL071W, strain lat1, hits give low values 1 | locus YNL153C, strain GIM3, hits give low values 1.01 | locus YNL209W, strain ssb2, hits give low values 0.997 | locus YNL233W, strain BNI4, hits give low values 1.01 | locus YNL248C, strain rpa49, hits give low values 1.01 | locus YNL250W, strain rad50, hits give low values 0.977 | locus YNL271C, strain bni1, hits give low values 0.993 | locus YNL298W, strain CLA4, hits give low values 0.971 | locus YNL307C, strain MCK1, hits give low values 0.986 | locus YNL322C, strain KRE1 (second series), hits give low values 0.989 | locus YNL322C, strain KRE1, hits give low values 0.996 | locus YNR049C, strain mso1, hits give low values 0.987 | locus YNR052C, strain pop2, hits give low values 0.996 | locus YOL012C, strain htz1 1.37 | locus YOL147C, strain pex11, hits give low values 0.985 | locus YOR001W, strain rrp6, hits give low values 0.988 | locus YOR061W, strain CKA2, hits give low values 0.962 | locus YOR069W, strain VPS5, hits give low values 0.996 | locus YOR070C, strain gyp1, hits give low values 1.01 | locus YOR080W, strain dia2, hits give low values 1.01 | locus YOR083W, strain WHI5, hits give low values 1 | locus YOR106W, strain vam3, hits give low values 0.999 | locus YOR136W, strain idh2, hits give low values 0.985 | locus YOR144C, strain elg1, hits give low values 0.98 | locus YOR184W, strain ser1, hits give low values 0.976 | locus YOR265W, strain rbl2, hits give low values 0.983 | locus YOR270C, strain vph1, hits give low values 1.11 | locus YOR290C, strain snf2, hits give low values 1.02 | locus YOR316C, strain cot1, hits give low values 0.976 | locus YPL051W, strain arl3, hits give low values 0.998 | locus YPL055C, strain LGE1, hits give low values 1.01 | locus YPL078C, strain atp4, hits give low values 0.998 | locus YPL106C, strain sse1, hits give low values 0.968 | locus YPL240C, strain hsp82, hits give low values 0.992 | locus YPR119W, strain clb2, hits give low values 0.979 | locus YPR141C, strain kar3, hits give low values 0.981 | locus YPR163C, strain tif3, hits give low values 1.01 | locus YPR167C, strain met16, hits give low values 0.978 | strain wtn01, hits give low values 1.04
